Compound activity as filed in PubChem BioAssay.
Rows were chosen to be rich in hits. Some 19% of all compounds tested hit in one or more screens of this group.
TDP1 cell noCPT – qHTS for Inhibitors of human tyrosyl-DNA phosphodiesterase 1 (TDP1): qHTS in cells in absence of CPT; Potency, µM (highest dose often 46.2 µM), usual class: inhibitors; DT40 Tdp1-/- hTDP1 cells, no CPT, ATP luminescence, 48 h; hit rate 15% among 420,000; note: nearly all actives have a fitted effect of over 55% in size
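Compound effects on proliferation are scored in DT40 Tdp1-/-;hTDP1 cells in the absence of CPT. ATP levels (CellTiter-Glo luminescence) are recorded after a ≥48 hr, 37 °C incubation.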
TDP1 block – blocks human tyrosyl-DNA phosphodiesterase 1. Q9NUW8. recombinant TDP1, AlphaScreen DNA substrate cleavage. Potency, µM (top dose mostly 130 µM), actives largely listed as inhibitors. hit rate 0.28% among 350,000. AID 485290; note: nearly all actives have a fitted effect of over 40% in size
Target sequence (Q9NUW8 whole entry, looked up): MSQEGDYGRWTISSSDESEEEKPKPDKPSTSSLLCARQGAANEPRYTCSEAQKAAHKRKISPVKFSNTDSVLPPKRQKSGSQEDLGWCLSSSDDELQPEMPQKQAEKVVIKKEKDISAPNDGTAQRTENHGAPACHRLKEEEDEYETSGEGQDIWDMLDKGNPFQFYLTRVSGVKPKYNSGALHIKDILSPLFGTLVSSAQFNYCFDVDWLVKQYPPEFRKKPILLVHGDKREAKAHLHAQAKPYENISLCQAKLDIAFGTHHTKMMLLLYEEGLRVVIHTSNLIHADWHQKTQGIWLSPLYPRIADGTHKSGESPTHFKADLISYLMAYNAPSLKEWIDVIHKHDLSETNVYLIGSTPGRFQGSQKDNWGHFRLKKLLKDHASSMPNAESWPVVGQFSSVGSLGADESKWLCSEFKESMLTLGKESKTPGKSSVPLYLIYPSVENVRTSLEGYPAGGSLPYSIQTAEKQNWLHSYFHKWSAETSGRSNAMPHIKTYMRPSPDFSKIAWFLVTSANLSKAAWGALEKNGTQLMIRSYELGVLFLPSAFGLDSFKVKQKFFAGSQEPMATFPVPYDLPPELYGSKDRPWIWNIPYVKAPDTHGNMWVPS
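Signal: AlphaScreen proximity between streptavidin donor and anti-FITC acceptor beads on intact substrate. Reaction: Tdp1 1 nM, substrate 15 nM final, 5 min RT after 15 min compound preincubation.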
RORg inh – ROR gamma (mouse) transcription inhibition. P51450. Drosophila S2 Gal4-RORgamma UAS-luciferase reporter, 20 h. Potency, µM (top dose mostly 53.6 µM), actives largely listed as inhibitors. hit rate 5.4% among 310,000. AID 2551; note: nearly all actives have a fitted effect of over 60% in size
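A Gal4/UAS one-hybrid system in insect cells: metallothionein-promoter Gal4–ROR gamma fusion plus Photinus luciferase reporter. Copper sulfate 700 uM final, 20 hr ambient incubation, luminescent detection after 10 min with reagent.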
Gal4-VP16 FLuc – counter-screen for ROR gamma inhibitors: Gal4-VP16 reporter. Drosophila S2 Gal4-VP16 UAS-luciferase, luminescence, 20 h. Potency, µM (doses to about 53.6 µM), hits mostly inhibitors. hit rate 3.5% among 310,000;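 note: Gal4-VP16 expression switched on by copper sulfate through the metallothionein promoter; nearly all actives have a fitted effect of over 50% in size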
TDP1 cell CPT – growth inhibition of DT40 Tdp1-/-;hTDP1 cells with camptothecin (screen for TDP1 inhibitors). chicken DT40 Tdp1-/-;hTDP1 cells + 20 nM CPT, ATP luminescence, 48 h. Potency, µM (titrated, usually from 46.2 µM), most hits filed as inhibitors. hit rate 12% among 420,000; note: nearly all actives have a fitted effect of over 55% in size
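Chicken DT40 Tdp1-/- cells complemented with human TDP1, 400 cells/well, exposed to compounds plus 20 nM camptothecin for at least 48 h at 37 C; viability read as ATP content by CellTiter-Glo luminescence.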
A number is an active result; . = inactive; ? = inconclusive; / = no result shown; ! = a repeat was not active; [ ] = remark or other dose. Calls come from the whole dose curve; as a rule, active = well fitted curve in the direction sought with a large enough effect; inconclusive = small, poorly fitted or top-dose-only effect, or another doubt; inactive = no such curve, though single readings can be large; an effect the other way counts as inactive or inconclusive.

SMILES | TDP1 cell noCPT | TDP1 block | RORg inh | Gal4-VP16 FLuc | TDP1 cell CPT
COc1ccc(NC(=O)c2cn(C)c(=O)c3cc(OC)c(OC)cc23)cc1OC | . | / | . | . | .
COc1cccc2c1C(=O)C=C(C)C2=O | 4.6µM | . | 11µM | 7.1µM | 2.9µM
CCC12CN3CC(CC)(CN(C1)C3c1c[nH]c3ccccc13)C2=O (stereo unspecified) | 16.4µM | . | / | / | .
COc1ccccc1-c1nc(N(C)Cc2ccco2)c2ccccc2n1 | ? | / | ? | . | ?
Cc1ccccc1NC(=O)CN1C(=O)S/C(=C\c2ccc(-c3cccc(C(=O)O)c3C)o2)C1=O | . | . | . | .[10 µM] | .
Cc1cccc(OCCNc2cc(N3CCN(C)CC3)ccc2[N+](=O)[O-])c1 | 23.1µM | . | .[10 µM] | . | ?
Nc1ccc(-c2ccc(N)c(C(=O)O)c2)cc1C(=O)O | . | / | . | . | .
Cc1cc(C(=O)CN2C(=O)C3CC=CCC3C2=O)c(C)n1-c1ccccc1 (stereo unspecified) | 23.1µM | . | ? | 12.6µM | 23.1µM
COc1cc(SC)ccc1C(=O)N1CCC(Cc2ccccc2)CC1 | / | . | . | . | /
Cc1ccccc1NC(=O)CCn1nc(-c2ccc(Cl)cc2)c2ccccc2c1=O | . | . | / | / | ?
COC(=O)c1cc2oc3ccccc3c2n1Cc1nc(-c2ccc(OC)cc2)oc1C | . | . | / | / | ?
CCOC(=O)c1c(C)[nH]c(C(=O)COC(=O)[C@H](C)N2C(=O)C3CCCCC3C2=O)c1C (stereo partly specified) | 25.9µM | / | / | / | ?
Cc1ccccc1N(C(=O)c1snc(C(N)=O)c1N)C(C(=O)NCc1ccccc1)c1ccc(O)cc1 (stereo unspecified) | 26µM | / | . | . | 23µM
COc1ccc2[nH]c(S(=O)Cc3ncc(C)c(OC)c3C)nc2n1 (stereo unspecified) | 27µM | / | . | . | ?
CS(=O)(=O)c1ccc(C(=O)OCC(=O)Nc2ccc(OC(F)(F)F)cc2)cc1[N+](=O)[O-] | 10µM | . | / | / | 8.9µM
CSc1nc(-c2ccccc2)c2cc(Cl)ccc2n1 | ? | . | . | . | .
COc1cccc(Cn2cc(C(=O)c3ccccc3)c(=O)c3cc4c(cc32)OCO4)c1 | ? | . | / | / | ?
COc1ccc(-n2c(CNc3ccc(C)cc3)nnc2SCc2ccccc2)cc1 | 16µM | . | . | . | ?
Cc1ccc(C(=O)N2CCN(c3ccc([N+](=O)[O-])cc3)CC2)o1 | ? | / | . | . | ?
COC(=O)CCC(=O)NNC(=O)Cc1ccccc1 | . | . | . | . | .
COc1cc(OC)cc(C(=O)Nc2ccc3nc4n(c(=O)c3c2)CCCCC4)c1 | 12µM | . | . | . | ?
Cn1c2ccccc2c2c(C(=O)N3CCN(c4ccc(F)cc4)CC3)cn(C3CCCCC3)c(=O)c21 | 18.4µM | . | / | / | 16.4µM
C/C=C(\C)CN1CCN(c2cc(C)ccc2C)CC1 | . | . | . | ? | ?
CC(=O)Nc1ccc(S(=O)(=O)NC(CC(=O)NC2CCCCC2C)C(C)C)cc1 (stereo unspecified) | . | . | . | . | .
Cc1cc(/C=C2/NC(=O)NC2=O)c(C)n1-c1ccccn1 | . | . | . | . | .
SMILES | TDP1 cell noCPT | TDP1 block | RORg inh | Gal4-VP16 FLuc | TDP1 cell CPT
CC1CCN(C(=O)C2CCCN(S(C)(=O)=O)C2)CC1 (stereo unspecified) | . | . | . | . | .
Cc1ccc(C(=O)Nc2ccc(Cc3ccncc3)cc2)cc1[N+](=O)[O-] | 20.6µM | . | ? | . | 20.6µM
CC(C)(C)c1nc2c(s1)CCc1onc(-c3ccc(Br)cc3)c1-2 | . | / | / | / | .
O=C(Nc1ccc(C(=O)OC[C@@H]2CCCN3CCCC[C@H]23)cc1)c1cccc(Br)c1 | 18µM | . | . | . | ?
COc1ccc(CN(C(=O)Nc2cccc(Cl)c2)c2ccccn2)cc1OC | 13µM | . | / | / | ?
O=C(NCC1CCCO1)/C(=C\c1ccco1)NC(=O)c1ccc(Cl)cc1 (stereo unspecified) | . | . | . | . | .
COc1ccc(-c2cc(C(=O)N3CCOCC3)c3ccccc3n2)cc1OC | . | . | / | / | .
COc1ccc(N2CC(C(=O)N[C@@H](C)C(=O)NC3CCCC3)CC2=O)cc1 (stereo partly specified) | . | . | . | . | .
O=C(c1ccc(Br)o1)N1N=C(c2ccc(Cl)cc2)CC1c1ccco1 (stereo unspecified) | ? | . | . | . | .
O=C(/C=C/c1ccc(Br)cc1)c1ccc(NC2=NCCCS2)cc1 | ? | . | ? | ? | 9.2µM
CNS(=O)(=O)c1cc(Br)ccc1S(=O)c1ccccc1C(=O)O (stereo unspecified) | . | . | . | . | .
CC1CCN(C(=S)c2cn(Cc3ccccc3F)c3ccccc23)CC1 | ? | . | 0.89µM | 4.5µM | ?
O=C(C[n+]1cc(-c2ccc(Cl)cc2)n2c1CCC2)Nc1nc(-c2ccc(F)cc2)cs1 | 18.4µM | . | . | . | ?
